This passage reports Potency results from PubChem BioAssay AID2662 (National Center for Advancing Translational Sciences (NCATS), 2010).

In all, about 290,000 compounds went through this assay and about 110 (0.038%) were called active. Inconclusive results (about 3%) are left out. Calls follow the shape of the dose curve; as a rule, active = well fitted inhibition curve with a large enough effect in the polarisation, with a control signal flat (not every such curve was filed as active); inconclusive = small, poorly fitted or top-dose-only effect, or effect the other way, or a change in a side signal; inactive = no such curve, though single readings can be large or run the other way; the % refers to the polarisation. What follows is part of a selection rich in actives, with near analogues and random picks from the rest. Where a call stands in place of a potency, no number is given.
Potency is read from the fitted curve at half-maximal effect.

In the assay the target is Histone-lysine N-methyltransferase 2A (Homo sapiens) (UniProt Q03164). Put plainly: qHTS Fluorescence Polarization Assay for Inhibitors of MLL CXXC domain - DNA interaction. As to conditions: MLL-CXXC / FITC-HOXA9 DNA fluorescence polarization; series mostly up to 115 µM. In short, it runs like this: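 Fluorescence polarization: 7 uM MLL-CXXC (stock) preincubated 5 min with compounds, then 50 nM fluorescein-HOX-A9 DNA (stock) added; 30 min ambient. Buffer 50 mM Tris-HCl pH 7.5, 50 mM NaCl, 1 mM DTT, 0.05% BSA.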
Sequence of Histone-lysine N-methyltransferase 2A (Homo sapiens) (Q03164 whole entry, looked up, the tested form may be a part): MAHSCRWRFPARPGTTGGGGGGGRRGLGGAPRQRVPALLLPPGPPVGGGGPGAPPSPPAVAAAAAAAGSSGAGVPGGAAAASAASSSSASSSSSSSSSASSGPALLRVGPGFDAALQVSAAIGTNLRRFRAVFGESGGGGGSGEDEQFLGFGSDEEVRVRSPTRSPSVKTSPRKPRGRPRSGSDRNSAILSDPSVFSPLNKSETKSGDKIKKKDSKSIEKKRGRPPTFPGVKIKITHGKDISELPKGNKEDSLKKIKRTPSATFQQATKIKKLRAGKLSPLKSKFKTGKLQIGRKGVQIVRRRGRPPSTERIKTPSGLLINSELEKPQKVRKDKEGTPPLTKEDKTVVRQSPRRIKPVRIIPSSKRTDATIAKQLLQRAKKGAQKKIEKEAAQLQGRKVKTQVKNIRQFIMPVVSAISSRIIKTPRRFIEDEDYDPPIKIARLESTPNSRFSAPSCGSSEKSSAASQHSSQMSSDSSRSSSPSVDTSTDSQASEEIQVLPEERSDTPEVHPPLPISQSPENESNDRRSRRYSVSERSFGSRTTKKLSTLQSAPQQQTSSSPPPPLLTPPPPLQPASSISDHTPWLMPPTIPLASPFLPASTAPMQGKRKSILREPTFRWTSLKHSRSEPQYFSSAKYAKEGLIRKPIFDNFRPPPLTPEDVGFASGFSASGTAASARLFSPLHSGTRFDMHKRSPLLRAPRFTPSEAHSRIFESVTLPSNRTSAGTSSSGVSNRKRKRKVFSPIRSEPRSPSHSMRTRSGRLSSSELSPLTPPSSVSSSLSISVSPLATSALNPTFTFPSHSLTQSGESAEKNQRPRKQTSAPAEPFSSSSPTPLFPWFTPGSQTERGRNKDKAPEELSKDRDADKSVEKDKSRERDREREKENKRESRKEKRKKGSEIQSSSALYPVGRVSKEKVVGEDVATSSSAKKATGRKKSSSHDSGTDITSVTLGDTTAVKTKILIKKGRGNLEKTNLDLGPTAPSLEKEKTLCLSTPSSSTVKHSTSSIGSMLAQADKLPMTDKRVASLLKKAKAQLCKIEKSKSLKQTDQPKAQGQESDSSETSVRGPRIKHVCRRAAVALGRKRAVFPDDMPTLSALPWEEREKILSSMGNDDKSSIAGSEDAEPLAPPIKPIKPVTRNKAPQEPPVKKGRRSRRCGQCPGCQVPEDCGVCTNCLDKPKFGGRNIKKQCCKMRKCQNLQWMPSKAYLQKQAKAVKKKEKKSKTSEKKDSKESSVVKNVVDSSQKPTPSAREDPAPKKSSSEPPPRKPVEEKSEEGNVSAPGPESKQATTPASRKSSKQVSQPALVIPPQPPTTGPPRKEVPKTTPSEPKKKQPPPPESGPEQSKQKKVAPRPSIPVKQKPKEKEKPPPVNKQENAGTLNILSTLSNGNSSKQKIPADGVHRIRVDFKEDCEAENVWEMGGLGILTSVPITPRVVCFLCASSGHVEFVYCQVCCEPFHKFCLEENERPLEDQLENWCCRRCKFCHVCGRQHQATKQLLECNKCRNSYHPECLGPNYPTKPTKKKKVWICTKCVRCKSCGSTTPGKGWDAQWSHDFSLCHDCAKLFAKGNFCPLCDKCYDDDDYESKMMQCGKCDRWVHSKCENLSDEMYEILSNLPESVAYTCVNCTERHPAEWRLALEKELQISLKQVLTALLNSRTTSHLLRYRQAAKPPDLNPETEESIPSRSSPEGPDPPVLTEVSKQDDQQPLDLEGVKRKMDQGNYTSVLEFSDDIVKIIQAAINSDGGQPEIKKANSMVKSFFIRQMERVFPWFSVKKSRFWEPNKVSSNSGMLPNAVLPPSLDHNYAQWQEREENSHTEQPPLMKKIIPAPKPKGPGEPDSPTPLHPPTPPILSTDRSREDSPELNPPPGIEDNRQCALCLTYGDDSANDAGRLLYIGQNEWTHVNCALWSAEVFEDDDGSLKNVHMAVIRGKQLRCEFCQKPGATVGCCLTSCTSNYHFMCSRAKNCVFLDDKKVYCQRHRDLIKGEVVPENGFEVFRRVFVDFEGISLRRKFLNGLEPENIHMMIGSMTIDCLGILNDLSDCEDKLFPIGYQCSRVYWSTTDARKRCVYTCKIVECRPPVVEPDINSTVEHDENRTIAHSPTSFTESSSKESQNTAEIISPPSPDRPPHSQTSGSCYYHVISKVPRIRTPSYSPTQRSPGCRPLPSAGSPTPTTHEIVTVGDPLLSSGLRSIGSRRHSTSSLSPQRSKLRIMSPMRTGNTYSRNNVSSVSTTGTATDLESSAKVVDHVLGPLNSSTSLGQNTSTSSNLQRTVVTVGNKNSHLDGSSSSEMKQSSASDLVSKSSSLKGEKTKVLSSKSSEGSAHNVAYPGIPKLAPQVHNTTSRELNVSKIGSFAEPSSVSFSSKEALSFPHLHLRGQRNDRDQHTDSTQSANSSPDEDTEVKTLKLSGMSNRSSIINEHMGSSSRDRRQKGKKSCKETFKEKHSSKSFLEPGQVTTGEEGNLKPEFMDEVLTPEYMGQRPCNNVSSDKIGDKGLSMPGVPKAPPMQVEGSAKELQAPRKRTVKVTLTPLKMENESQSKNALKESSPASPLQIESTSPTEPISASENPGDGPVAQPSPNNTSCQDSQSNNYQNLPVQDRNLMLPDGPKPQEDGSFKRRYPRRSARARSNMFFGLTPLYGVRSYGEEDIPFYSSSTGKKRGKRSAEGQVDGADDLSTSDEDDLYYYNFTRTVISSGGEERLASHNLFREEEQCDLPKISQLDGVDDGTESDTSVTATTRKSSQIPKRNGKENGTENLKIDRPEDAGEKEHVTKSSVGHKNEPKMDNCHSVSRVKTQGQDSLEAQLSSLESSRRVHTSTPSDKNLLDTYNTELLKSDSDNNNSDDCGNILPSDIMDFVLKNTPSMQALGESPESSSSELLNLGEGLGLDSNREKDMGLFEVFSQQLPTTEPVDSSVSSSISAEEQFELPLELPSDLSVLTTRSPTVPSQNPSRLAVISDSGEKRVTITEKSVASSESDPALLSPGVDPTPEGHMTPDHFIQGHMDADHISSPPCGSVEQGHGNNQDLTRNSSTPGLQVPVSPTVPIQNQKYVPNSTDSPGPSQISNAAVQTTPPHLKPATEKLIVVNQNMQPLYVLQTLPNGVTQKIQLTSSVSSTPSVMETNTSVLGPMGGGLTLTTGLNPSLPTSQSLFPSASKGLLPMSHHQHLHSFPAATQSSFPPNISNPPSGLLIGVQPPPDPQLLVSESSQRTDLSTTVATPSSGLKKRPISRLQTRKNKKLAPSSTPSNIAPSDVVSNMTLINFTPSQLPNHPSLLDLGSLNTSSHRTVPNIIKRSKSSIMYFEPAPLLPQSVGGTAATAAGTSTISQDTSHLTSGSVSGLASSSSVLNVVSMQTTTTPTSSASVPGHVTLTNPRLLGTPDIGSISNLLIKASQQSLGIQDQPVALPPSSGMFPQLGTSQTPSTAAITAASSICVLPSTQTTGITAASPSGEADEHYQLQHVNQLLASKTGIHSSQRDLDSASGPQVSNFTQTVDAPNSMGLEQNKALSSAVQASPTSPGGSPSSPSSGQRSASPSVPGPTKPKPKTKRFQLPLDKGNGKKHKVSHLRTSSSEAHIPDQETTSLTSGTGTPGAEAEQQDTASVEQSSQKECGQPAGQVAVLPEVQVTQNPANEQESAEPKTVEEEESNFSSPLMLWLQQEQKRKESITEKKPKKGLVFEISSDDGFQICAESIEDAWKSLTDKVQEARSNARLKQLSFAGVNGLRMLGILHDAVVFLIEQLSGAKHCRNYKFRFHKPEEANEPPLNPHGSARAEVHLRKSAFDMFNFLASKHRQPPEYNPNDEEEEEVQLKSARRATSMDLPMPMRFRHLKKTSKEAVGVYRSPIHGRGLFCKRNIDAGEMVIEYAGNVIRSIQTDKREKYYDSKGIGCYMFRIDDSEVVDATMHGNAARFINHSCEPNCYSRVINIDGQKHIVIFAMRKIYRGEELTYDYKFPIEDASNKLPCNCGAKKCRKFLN
For orientation: qHTS replaces the single test concentration by a dilution series.
With `COc1ccc(CN2CCCC(N3CCc4ccccc4C3)C2)c(O)c1` (stereo unspecified), the Potency result is “inactive”.
To `Cc1c(CNCCc2ccccc2)c(C(=O)O)c(C)n1-c1ccccc1` belongs “inactive”.
To `Cc1ccc(CN(C)Cc2cc(=O)oc3cc(C)c(Cl)cc23)cc1` belongs “inactive”.
Regarding `COc1ccccc1N1CCN(C(=O)c2cc(=O)c3cc(C)ccc3o2)CC1`, the Potency entry was “inactive”.
The entry for `COc1cc(/C=C2/C(=O)NN(c3cccc(Cl)c3)C2=O)cc(Br)c1O` is “inactive”.
`C=CC1(C)CC(=O)C2(O)C(C)(O1)C(OC(C)=O)C(O)C1C(C)(C)CCC(O)C12C` (stereo unspecified): the Potency entry was “inactive”.
As to `CN1C(=O)[C@H]2[C@@H](C3CC3)N3C(=O)CN(Cc4ccccc4)C(=O)[C@@]3(C)[C@H]2C1=O`, the Potency entry was “inactive”.
To `CCOC(=O)c1c(C)[nH]c(C(=O)NCCN2CCOCC2)c1C` belongs “inactive”; to `COc1ccc(N(C(=O)CNC(=O)c2ccco2)C(C(=O)NCC2CCCO2)c2ccccc2)cc1Cl` (stereo unspecified), “inactive”; to `COc1ccc(NC(=S)N2CCC(NC(=O)c3cccc(F)c3)CC2)cc1`, “inactive”.
The entry for `O=C(NCCCN1CCOCC1)C1CCCN(S(=O)(=O)N2CCCCC2)C1` (stereo unspecified) is “inactive”; for `CC(C)CNC(=O)C(=O)NCC(c1ccc2c(c1)OCO2)N1CCOCC1` (stereo unspecified) it is “inactive”.
For the molecule `O=C(c1ccccc1)N1CCN(C(=O)c2cc3nc(-c4ccccc4)cc(C(F)(F)F)n3n2)CC1`, the Potency entry is “inactive”.
For `CC(=O)NC(Cc1c[nH]c2ccccc12)C(=O)NCCc1ccccc1` (stereo unspecified), the Potency entry is “inactive”.
With `COc1ccc(C)cc1N(C(=O)Cn1nnc(-c2ccc(C)o2)n1)C(C(=O)NC1CCCC1)c1ccncc1` (stereo unspecified), the Potency result is “inactive”.
The entry for `Cc1cc(N=Nc2ccc3ccccc3c2)ccc1O` is “inactive”; for `Cc1ccc(-c2noc(CNC(=O)c3ccoc3C)n2)cc1` it is “inactive”; for `Cc1cc(C)cc(N(CCC#N)C(=O)CN2C(=O)NC3(CCCC3)C2=O)c1` it is “inactive”.
Regarding `CCOC(=O)[C@@H]1[C@H]2COc3ccc(Br)cc3[C@H]2N2C(=O)N(c3ccc(Cl)cc3)C(=O)[C@@]12C`, the Potency entry was “inactive”.
The entry for `CC(=O)c1ccc(OCC(O)CN2CCN(S(=O)(=O)c3cccc(Br)c3)CC2)cc1` (stereo unspecified) is “inactive”; for `O=C(CN1CCC(NC(=O)C2CC2)CC1)Nc1ccccc1[N+](=O)[O-]` it is “inactive”; for `Cc1ccc(NC(=O)CSc2nn3c(=O)c(C)nnc3s2)cc1Cl` it is “inactive”.
To `C[C@H](NC(=O)C1CC(=O)N(c2ccc3c(c2)OCCO3)C1)C(=O)N1CCC(C(=O)O)CC1` (stereo partly specified) belongs “inactive”.
The entry for `C#CCOc1ccc(/C=C2/C(=O)NN(c3ccccc3)C2=O)cc1OC` is “inactive”.
For the molecule `O=C(Nc1nnc(S(=O)(=O)N2CCCCCC2)s1)c1cccc(Br)c1`, the Potency result was “inactive”.
The entry for `O=C(NCc1ccccc1)C(c1ccccc1)N(C(=O)c1csnn1)c1ccc(F)cc1` (stereo unspecified) is “inactive”; for `CSc1ccccc1OCc1cc(C(=O)N2C[C@H]3CC[C@H]2C3)no1` it is “inactive”; for `Clc1ccc(C(Cn2ccnc2)OCc2ccsc2Cl)c(Cl)c1` (stereo unspecified) it is “inactive”.
For the molecule `COc1ccc(C(=O)CCC(=O)Nc2cccnc2)c(OC)c1`, the Potency entry is “inactive”.
Regarding `O=c1[nH]cnc(O)c1C(c1ccc(F)cc1)c1c(O)nc[nH]c1=O`, the Potency result is “inactive”.
To `Cc1nn(C(C)(C)C)c(OC(=O)CC(C)C)c1S(=O)(=O)c1ccccc1` belongs “inactive”; to `COc1ccc(N(CC(=O)Nc2cc(OC)cc(OC)c2)S(=O)(=O)c2c(C)n[nH]c2C)cc1`, “inactive”; to `COC(=O)c1ccc(CNC(=O)C2CCC(=O)N(Cc3cccc(F)c3)C2)cc1` (stereo unspecified), “inactive”.
To `COc1ccc(CCNS(=O)(=O)c2cn(C)nc2C)cc1` belongs “inactive”; to `COc1ccc(S(=O)(=O)/N=C2\C=C(NS(=O)(=O)c3ccccc3)C(=O)c3ccccc32)cc1`, 25.1 µM (active).
To `Cc1cccc(S(=O)(=O)N2CN(CC3CCCO3)c3nc4ccccc4nc32)c1` (stereo unspecified) belongs “inactive”; to `NNC(=O)CSc1nnc(-c2ccccc2)n1-c1ccccc1`, “inactive”; to `S=C(NCCC1=CCCCC1)Nc1ccccc1`, “inactive”.
For `O=S1(=O)CCO[C@H]2Cc3ccccc3[C@H]2N1Cc1ccccc1`, the Potency entry is “inactive”.
Turning to `O=C(CCS(=O)(=O)c1ccccc1)NC1CCCC1`, the Potency result was “inactive”.
Take `Cc1cccc(N(C)C(=O)CN2C(=O)COc3ccc(S(=O)(=O)N4CCCCCC4)cc32)c1`: the Potency result is “inactive”.
The entry for `O=C(Nc1ncc([N+](=O)[O-])s1)C1COc2ccccc2O1` (stereo unspecified) is “inactive”; for `Cc1ccc(NC(=O)NC(=O)c2ccccc2)cc1F` it is “inactive”.
The entry for `CCc1ccccc1NC(=S)Nc1cc(OC)c(NC(=O)C(C)C)cc1OC` is “inactive”; for `COc1ccc(CNc2cc(C)cc(C)c2)cc1OC` it is “inactive”; for `CC(=O)Nc1cccc(Nc2nc(-c3cccs3)nc3ccccc23)c1` it is “inactive”.
To `C[C@H](NC(=O)C1CCN(S(=O)(=O)c2ccccc2)CC1)C(=O)NCc1ccccc1` belongs “inactive”; to `O=C(COc1ccc(Cl)cc1)Nc1ccc2c(c1)OCO2`, “inactive”.
`Cc1ccc(C(=O)N2CC(=O)Nc3ccc(F)cc3C2c2ccc(F)cc2)cc1` (stereo unspecified): the Potency entry was “inactive”.
The entry for `COc1cccc(CN(C)CC2CCCN(CCc3ccc(Cl)cc3)C2)c1OC` (stereo unspecified) is “inactive”.
For the molecule `COc1ccc(-c2cc(=O)oc3cc(OC(C)C(=O)Nc4ccc(CN5CCOCC5)cc4)ccc23)cc1` (stereo unspecified), the Potency result was “inactive”.
To `CC(=O)N[C@@H](C)C(=O)N1CCC(n2nccc2NC(=O)CCCc2ccccc2)CC1` belongs “inactive”.
To `O=C(Cc1ccc(Cl)cc1)NC(=S)Nc1ccccc1O` belongs “inactive”; to `COCCN1CCN(C(=O)c2cc(COc3ccc(F)cc3Cl)on2)CC1`, “inactive”.
To `Cc1c(CN2CCC(n3nccc3NC(=O)CCc3ccccc3)CC2)cnn1C` belongs “inactive”; to `CC(C)(C)c1ccc(C(=O)N2CCN(CCNC(=O)C(=O)Nc3ccc(F)cc3)CC2)cc1`, “inactive”.
Regarding `Cc1cnc(C(=O)Oc2cccc(Cl)c2Cl)cn1`, the Potency result is “inactive”.
To `CC(=O)NC1CCN(CC(=O)Nc2nccs2)CC1` belongs “inactive”.
The entry for `CCCc1nnc(NC(=O)CCC(=O)N2CCN(S(=O)(=O)c3ccc(OC)cc3)CC2)s1` is “inactive”; for `O=c1c2cc([N+](=O)[O-])ccc2nc2n1CCC2` it is “inactive”; for `COc1ccc(C(=O)NC(C)CCc2ccccc2)c(OC)c1` (stereo unspecified) it is “inactive”.
On to `CCc1ccc(C(=O)NN=C2CCCCCC2)s1`, for which the Potency entry was “inactive”.
The entry for `COc1cccc(CNC(=O)COc2cc(O)c3c(c2)OC(C)(C)CC3=O)c1` is “inactive”; for `CCCOc1ccc(-c2c(C(=O)N/N=C/c3ccco3)nnn2-c2nonc2N)cc1` it is “inactive”; for `CCC1CCCCN1C(=S)Nc1ccc(S(=O)(=O)Nc2ncccn2)cc1` (stereo unspecified) it is “inactive”.
To `COCCC(=O)N1CCC(Oc2ccc(C(=O)NCc3ccon3)cc2)CC1` belongs “inactive”; to `O=CN1CCN(C(=O)c2ccc(Br)o2)CC1`, “inactive”.
The entry for `CCCCC(=O)Nc1c2c(nn1-c1ccc([N+](=O)[O-])cc1)CS(=O)(=O)C2` is “inactive”; for `Cc1cc(-c2nnc(SCC(=O)Nc3ccc(S(N)(=O)=O)cc3)n2N)n[nH]1` it is “inactive”; for `COc1ccc(S(=O)(=O)Nc2c(C)n(C)n(-c3ccccc3)c2=O)cc1` it is “inactive”.
As to `Cc1ccc(S(=O)(=O)NCCCn2ccnc2)cc1C(=O)NC(C)C`, the Potency entry was “inactive”.
The entry for `CC(C(=O)Nc1ccc(O)c(C(=O)O)c1)N1C(=O)/C(=C/c2cccs2)SC1=S` (stereo unspecified) is “inactive”.
Regarding `COc1ccccc1C(=O)NC(CCSC)C(=O)NNC(=O)c1csc(N2CCOCC2)n1` (stereo unspecified), the Potency entry was “inactive”.
The entry for `Cc1cccc(OCC(O)CN2CCN(S(=O)(=O)c3ccc(C)cc3C)CC2)c1` (stereo unspecified) is “inactive”; for `Cc1ccc(C(=O)NCC(=O)OCc2nnc(-c3ccccc3)o2)cc1` it is “inactive”; for `CC(C)(O)c1ccccc1CC[C@H](SCC1(CC(=O)O)CC1)c1cccc(/C=C/c2ccc3ccc(Cl)cc3n2)c1` it is “inactive”.
